Pf growth 48h = inhibits P. falciparum growth in the first generation, 48 h. P. falciparum luciferase growth in erythrocytes, 48 h. Potency, µM (series often up to 28.7 µM), without a hit: at the highest dose activity change, negative = inhibition, most hits filed as inhibitors. 310,000 compounds, 5.9% hits. AID 504832; note: potency is the fitted concentration of half-maximal effect; % is set by controls: 0 for no effect and ±100 for the full control effect
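Luciferase-expressing parasites in RBCs, 2% Hct / 0.1% parasitemia final; RPMI 1640 + 0.5% Albumax; 37 C, 5% CO2, one generation; luminescence read-out, lower signal = inhibition.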
Pf growth 96h = P. falciparum growth inhibition at 96 hours. P. falciparum luciferase reporter growth, 96 h. Potency, µM (highest dose often 28.7 µM), without a hit: top-dose activity change, negative = inhibition, usual class: inhibitors. 320,000 compounds, 6.9% hits. AID 504834; note: potency is the fitted concentration of half-maximal effect; % is set by controls: 0 for no effect and ±100 for the full control effect
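Cell-based qHTS: luciferase-tagged P. falciparum in erythrocytes (2% hematocrit, 0.05% parasitemia final) incubated with compounds for 96 hours, 37 C, 5% CO2; luciferase detection reagent then added and luminescence measured.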
HCV inhibitor = inhibitors of hepatitis C virus infection. AID 651820. Huh7.5.1 HCVcc-Cre infection, luciferase reporter, 44 h. Potency, µM (top dose mostly 41.8 µM), without a hit: top-dose activity change, negative = inhibition, actives largely listed as inhibitors. 340,000 compounds, 3.4% hits; note: potency is the fitted concentration of half-maximal effect; % is set by controls: 0 for no effect and ±100 for the full control effect
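Cells (1,000/well) were plated 4 h before compound, then infected with HCVcc-Cre virus (~0.5 moi). After 44 h further culture, infection was read as luciferase luminescence following a 15 min substrate incubation at room temperature.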
SARS PLP yeast = blocks SARS-CoV papain-like protease in a yeast assay; Potency, µM (titrated, usually from 32.9 µM), for inactives: at the top dose activity, positive = growth rescue, most hits filed as activators; S. cerevisiae expressing SARS-CoV PLpro, growth rescue; AID 485353; 330,000 compounds, 0.19% hits; calls by dose curve; note: potency is the fitted concentration of half-maximal effect; 0% is about no effect; nearly all actives have a fitted effect of over 55% in size
HCMV antiviral = human cytomegalovirus inhibition; activity change, negative = inhibition, % at 57.5 µM; AID 1259415; HFF cells, HCMV-luciferase reporter, 72 h; hits give low values; 410,000 compounds, 4.5% hits; in the data active = activity change below about -60%; inconclusive = no clear call, values can overlap the other calls; inactive = above about -39%; note: % is set by controls: 0 for no effect and ±100 for the full control effect
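Screen run at 2 compound doses on HFFs infected with reporter HCMV, MOI 1 PFU/cell. Luciferase activity from cell lysates at 72 h post infection gave inhibition relative to buffer-only and Salinomycin wells.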
Sm TGR inh = blocks Schistosoma mansoni thioredoxin glutathione reductase; purified TGR, DTNB reduction, TNB absorbance 405 nm; Potency, µM (top dose mostly 114 µM), without a hit: top-dose activity change, negative = inhibition, most hits filed as inhibitors; 360,000 compounds, 3% hits; note: potency is the fitted concentration of half-maximal effect; % is set by controls: 0 for no effect and ±100 for the full control effect; nearly all actives have a fitted effect of over 60% in size
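First, TGR (20 nM dispensed) and NADPH were mixed with compound. Second, a 15 min room-temperature incubation followed. Third, further NADPH and then DTNB were added to start the reaction. Finally, TNB absorbance was monitored kinetically.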
Active calls of the source: *. Compounds with a hit are over-represented: about 15% of the library has one in this group of screens. Unless noted, calls come from the whole dose curve; as a rule, active = well fitted curve in the direction sought with a large enough effect; inconclusive = small, poorly fitted or top-dose-only effect, or another doubt; inactive = no such curve, though single readings can be large; an effect the other way counts as inactive or inconclusive.

For Cc1nn(C)c(C)c1CN(C)S(=O)(=O)c1ccc2ccccc2c1 the results were Pf growth 48h 13µM*, Pf growth 96h inconclusive, HCV inhibitor inconclusive, SARS PLP yeast 29%, HCMV antiviral -82* and Sm TGR inh 0%.
`Cc1cccc(Cl)c1NC(=O)C(Nc1ccccc1)c1ccccc1F` (stereo unspecified) gave HCMV antiviral -27.
Screening Cc1cccc(-c2cc(C(=O)Nc3sc(C)c(C)c3C(N)=O)c3ccccc3n2)c1 returned Pf growth 48h 34%, Pf growth 96h inconclusive, HCV inhibitor -24%, SARS PLP yeast 5%, HCMV antiviral 2 and Sm TGR inh 0%.
For CCn1c(=O)n(CC)c2cc(N3CCCC3)c(NC(=O)c3cccc(C)c3)cc21 the results were Pf growth 48h 0%, Pf growth 96h inconclusive, HCV inhibitor 13µM*, SARS PLP yeast -4%, HCMV antiviral 0 and Sm TGR inh inconclusive.
`O=C(Cc1nc2ccccc2[nH]c1=O)c1ccccc1` gave Pf growth 48h 262%, Pf growth 96h 320%, HCV inhibitor -23%, SARS PLP yeast -4%, HCMV antiviral 88 and Sm TGR inh 9%.
`CCN(CC)S(=O)(=O)c1cccc(C(=O)N[C@H](C(=O)Nc2nc3ccc(F)cc3s2)C(C)C)c1` gave Pf growth 48h 13µM*, Pf growth 96h 2.6µM*, HCV inhibitor inconclusive, SARS PLP yeast 11%, HCMV antiviral 150 and Sm TGR inh -5%.
COC(=O)C1=CN(Cc2cccs2)C=C(C(=O)OC)C1c1cccc(Cl)c1 was read as Pf growth 48h 9.3µM*, Pf growth 96h inconclusive, HCV inhibitor inconclusive, SARS PLP yeast -1%, HCMV antiviral -14 and Sm TGR inh 6%.
Cc1ccc2cc(CN(CCN(C)C)C(=O)Nc3ccc(Cl)cc3)c(=O)[nH]c2c1 was read as Pf growth 48h 24%, Pf growth 96h 136%, HCV inhibitor 6.3µM*, SARS PLP yeast -1%, HCMV antiviral -1 and Sm TGR inh -14%.
`CCC(C)(C)C1CCC(=NNC(=S)Nc2ccccc2)CC1` (stereo unspecified) gave Pf growth 48h inconclusive, Pf growth 96h 4%, HCV inhibitor 6%, SARS PLP yeast -1%, HCMV antiviral -4 and Sm TGR inh 2%.
For S=C(N/N=C/c1ccc2ncccc2c1)Nc1cccnc1 the results were Pf growth 48h -20%, Pf growth 96h -4%, HCV inhibitor 0%, SARS PLP yeast 0%, HCMV antiviral -71* and Sm TGR inh 2%.
`COCCn1c(-c2ccc3ccccc3c2)nc2c1c(=O)[nH]c(=O)n2CC(C)C` gave Pf growth 48h inconclusive, Pf growth 96h inconclusive, HCV inhibitor inconclusive, SARS PLP yeast 3%, HCMV antiviral -30 and Sm TGR inh -2%.
Screening CCn1c(CN2CCN(c3ccc(Cl)cc3)CC2)nc2ccccc21 returned Pf growth 48h 12µM*, Pf growth 96h inconclusive, HCV inhibitor inconclusive, SARS PLP yeast 26%, HCMV antiviral -11 and Sm TGR inh -5%.
Screening COc1cc(C(=O)Nc2cccc(-n3cnnn3)c2)cc(OC)c1OC returned Pf growth 48h 1%, Pf growth 96h 0%, HCV inhibitor inconclusive, SARS PLP yeast 2%, HCMV antiviral -5 and Sm TGR inh 19%.
For CCOc1ccc(OCCSc2nc3ccccc3[nH]2)cc1 the results were Pf growth 48h -22%, Pf growth 96h inconclusive, HCV inhibitor inconclusive, SARS PLP yeast -80%, HCMV antiviral -76* and Sm TGR inh 3%.
For Cn1cccc1Cc1nnc(SCC(=O)Nc2ccc3c(c2)OCCO3)n1CCc1ccccc1 the results were Pf growth 96h 12µM*, HCV inhibitor -17%, SARS PLP yeast 8%, HCMV antiviral 10 and Sm TGR inh 4%.
For Cn1c(=O)[nH]c(=O)c2c1nc(N/N=C/C(Br)=C/c1ccccc1)n2CCO the results were Pf growth 48h inconclusive, Pf growth 96h inconclusive, HCV inhibitor 19%, SARS PLP yeast -1%, HCMV antiviral 86 and Sm TGR inh 5µM*.
`CCn1nc(C)c(CNC(=O)c2cc(COc3ccccc3SC)on2)c1C` gave Pf growth 48h inconclusive, Pf growth 96h 18%, HCV inhibitor 13µM*, SARS PLP yeast -2%, HCMV antiviral -64* and Sm TGR inh -3%.
For O=C(CN1CCN(c2ccc(O)cc2)CC1)Nc1cc(S(=O)(=O)N2CCCCC2)ccc1Cl the results were Pf growth 48h -29%, Pf growth 96h 9.3µM*, HCV inhibitor 10µM*, SARS PLP yeast 0%, HCMV antiviral -74* and Sm TGR inh -17%.
`O=C(COC(=O)CNC(=O)C1CCCCC1)NCc1ccc(Cl)cc1` gave HCV inhibitor -15%, SARS PLP yeast -10% and HCMV antiviral 78.
Cc1ccc2cc(CN(Cc3nnnn3C3CCCCC3)CC3CCCO3)c(=O)[nH]c2c1 (stereo unspecified) was read as Pf growth 48h inconclusive, Pf growth 96h -10%, HCV inhibitor -21%, SARS PLP yeast 1%, HCMV antiviral inconclusive and Sm TGR inh 0%.
Screening Oc1ccc(Nc2nc(-c3ccccc3O)nc3ccccc23)cc1 returned Pf growth 48h -15%, Pf growth 96h inconclusive, HCV inhibitor 11µM*, SARS PLP yeast -12%, HCMV antiviral 79 and Sm TGR inh -34%.
O=C(CSc1nnc(NC(=O)C2CC(=O)N(c3ccc(F)cc3)C2)s1)NC1CCCC1 (stereo unspecified) was read as Pf growth 48h -4%, Pf growth 96h inconclusive, HCV inhibitor 7%, SARS PLP yeast 6%, HCMV antiviral -6 and Sm TGR inh -6%.
COC(=O)c1sc(-c2ccccc2)cc1NC(=O)C1CC1 was read as Pf growth 48h inconclusive, Pf growth 96h 28%, HCV inhibitor inconclusive, SARS PLP yeast 2%, HCMV antiviral -4 and Sm TGR inh -1%.
COc1ccc(-c2c[n+](CC(=O)c3cccs3)c3n2CCC3)cc1 was read as Pf growth 48h 2.3µM*, Pf growth 96h inconclusive, HCV inhibitor inconclusive, SARS PLP yeast 1%, HCMV antiviral 1 and Sm TGR inh -20%.
For CCCCCCSc1ccc([C@@H]2[C@H]3C(=O)N(CC)C(=O)[C@H]3[C@]3(C(=O)OC)CCCN23)cc1 the results were Pf growth 48h inconclusive, Pf growth 96h 10µM*, HCV inhibitor -1%, SARS PLP yeast -1%, HCMV antiviral 62 and Sm TGR inh -17%.
Cc1cc(NC(=O)Nc2ccccc2F)ccc1Br was read as Pf growth 48h 427%, Pf growth 96h inconclusive, HCV inhibitor 13µM*, SARS PLP yeast -2%, HCMV antiviral -19 and Sm TGR inh 17%.
COC(=O)c1ccc(OCC2c3cc(OC)c(OC)cc3CCN2C(=O)c2ccc(OC)cc2)cc1 (stereo unspecified) was read as HCMV antiviral 12 and Sm TGR inh 11%.
CCN(c1ccccc1)S(=O)(=O)c1ccc(C(=O)Nc2ccc(C)cn2)cc1 was read as Pf growth 48h inconclusive, Pf growth 96h inconclusive, HCV inhibitor -21%, SARS PLP yeast 3%, HCMV antiviral -36 and Sm TGR inh 10%.

Source: PubChem (National Center for Advancing Translational Sciences (NCATS))
